In PubChem BioAssay (NCI):
About 83,000 compounds went through this panel and 20% of them were active in at least one assay; those are over-represented in the sample as a whole.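 Each cell line was grown in a 96-well plate and treated with one concentration of compound for 48 hours. Values below 10 were considered active.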 Unmarked numbers belong to inactive results. The source made the active and inactive calls.

Columns and labels:
Experiment in all cases: NCI-60 one-dose screen, 48 h (100 = growth as untreated, 0 = no growth, -100 = all killed)
Conditions in all cases: 10 µM unless noted
HCT-15 colon = test system: HCT-15 colon
HT29 colon = test system: HT29 colon
SNB-75 CNS = test system: SNB-75 CNS
SNB-19 CNS = test system: SNB-19 CNS
U251 CNS = test system: U251 CNS
PC-3 prostate = test system: PC-3 prostate
SK-MEL-5 melanoma = test system: SK-MEL-5 melanoma
UACC-62 melanoma = test system: UACC-62 melanoma
LOX IMVI melanoma = test system: LOX IMVI melanoma
SK-MEL-28 melanoma = test system: SK-MEL-28 melanoma
SK-MEL-2 melanoma = test system: SK-MEL-2 melanoma
EKVX NSCLC = test system: EKVX NSCLC
SN12C renal = test system: SN12C renal
UO-31 renal = test system: UO-31 renal
TK-10 renal = test system: TK-10 renal
ACHN renal = test system: ACHN renal
CAKI-1 renal = test system: CAKI-1 renal
A498 renal = test system: A498 renal
CCRF-CEM leukemia = test system: CCRF-CEM leukemia
MOLT-4 leukemia = test system: MOLT-4 leukemia

| Structure (SMILES) | growth (HCT-15 colon) | growth (HT29 colon) | growth (SNB-75 CNS) | growth (SNB-19 CNS) | growth (U251 CNS) | growth (PC-3 prostate) | growth (SK-MEL-5 melanoma) | growth (UACC-62 melanoma) | growth (LOX IMVI melanoma) | growth (SK-MEL-28 melanoma) | growth (SK-MEL-2 melanoma) | growth (EKVX NSCLC) | growth (SN12C renal) | growth (UO-31 renal) | growth (TK-10 renal) | growth (ACHN renal) | growth (CAKI-1 renal) | growth (A498 renal) | growth (CCRF-CEM leukemia) | growth (MOLT-4 leukemia) |
| --- | --- | --- | --- | --- | --- | --- | --- | --- | --- | --- | --- | --- | --- | --- | --- | --- | --- | --- | --- | --- |
| COC(=O)c1cc(O)c2c(c1C(=O)OC)C[C@H]1[C@@H]3CC=C4C[C@@H](O)CC[C@]4(C)[C@H]3CC[C@]21C | 24.6% | 16.2% | 62.2% | 66.9% | 37.5% | 41.3% | 1.59% (active) | 40.9% | 9.77% (active) | 46.3% | 78.7% | 55% | 71.3% | 39.9% | 55% | 39.9% | 26.2% | 49.8% | 37.8% | 35.6% |
| CCN(CC)c1ccc2cc(C(Nc3ccc(C)cc3)c3nnnn3C(C)(C)C)c(=O)oc2c1 (stereo unspecified) | 98.3% | 94.8% | 77.6% | 87.8% | 89.2% | 73.7% | 83.4% | 71.7% | 94.8% | 106% | 94.3% | 86.9% | 91.8% | 72.5% | 90.7% | 98.2% | 79.2% | 94.7% | 98.6% | 65.5% |
| COc1ccc(NCc2cn(-c3ccc(C(=O)O)cc3)nc2-c2ccc(C(=O)O)cc2)cc1C(F)(F)F | 105% | 101% | 84% | 96.4% | 93.7% | 102% | 94.8% | 94.3% | 97.4% | 97.3% | 106% | 84.2% | 95.3% | 88.1% | 83% | 98.1% | 86.3% | 81.2% | -50.4% (active) | 123% |
| N#CCCc1c[nH]c2ccccc12 | 104% | 91.1% | 76.4% | 105% | 91.3% | 78.6% | 92.1% | 98.6% | 90.5% | 106% | 88.4% | 94.3% | 101% | 68% | 104% | 97% | 87.3% | 103% | 81.6% | 96.1% |
| COc1cc2c(c(OC)c1OC)-c1ccc(NNC(N)=S)c(=O)cc1[C@@H](NC(C)=O)CC2 | 38.8% | -17.8% (active) | 59.5% | 42.3% | 13.6% | 13.8% | -41.2% (active) | 32.2% | 26.2% | 62.8% | -8.39% (active) | 51.2% | 35.9% | 50.8% | 58.7% | 46.3% | 37.5% | 46.6% | 20.8% | 23.1% |
| C=C(C)[C@@H]1CC[C@]2(C(=O)NCCNCCNCCN)CC[C@]3(C)[C@H](CC[C@@H]4[C@@]5(C)CC[C@H](O)C(C)(C)[C@@H]5CC[C@]43C)[C@@H]12 | -24.8% [100 µM] (active) | -39.6% [100 µM] (active) | -79.3% [100 µM] (active) | -74.5% [100 µM] (active) | -71.6% [100 µM] (active) | 1.07% [100 µM] (active) | -90.1% [100 µM] (active) | -100% [100 µM] (active) | -41% [100 µM] (active) | -98.7% [100 µM] (active) | -65.4% [100 µM] (active) | -11.4% [100 µM] (active) | -53.7% [100 µM] (active) | -100% [100 µM] (active) | -67.3% [100 µM] (active) | -100% [100 µM] (active) | -93.6% [100 µM] (active) | -32.6% [100 µM] (active) | 5.18% [100 µM] (active) | 1.18% [100 µM] (active) |
| COc1ccc2nc3c(cc2c1)C(=O)CC(c1ccccc1)C3 (stereo unspecified) | 24.8% | 9.97% (active) | -9.09% (active) | 34.3% | 45% | 28.8% | 30.2% | 36.9% | 36.1% | 54.6% | 70% | 44.5% | 40.7% | 34.5% | 64% | 43.9% | 31.3% | -13.5% (active) | 10.7% | 17.8% |
| COc1ccc2c(c1)C(C)Cc1c(ncnc1-n1cnc3ccccc31)N2C (stereo unspecified) | 16.1% | -17.8% (active) | 37.5% | 33.4% | 21.4% | 17.5% | 11.2% | 39% | 26.6% | 59.5% | 44% | 40.4% | 24.5% | 46.9% | 63.7% | 50.1% | 27.6% | -0.234% (active) | 9.22% (active) | 17.8% |
| CCOC(=O)/C(C#N)=C(\C)CCc1ccccc1 | 87.7% | 98.6% | 52.3% | 104% | 96.4% | 92.7% | 98.4% | 110% | 96.9% | 97.7% | 106% | 105% | 118% | 99.6% | 140% | 101% | 80.9% | 77.9% | 102% | 153% |
| c1coc2occoc=2o1 | 102% | 106% | 97.4% | 107% | 101% | 96.8% | 97.2% | 102% | 102% | 112% | 105% | 106% | 89.2% | 92.5% | 103% | 102% | 101% | 107% | 98.9% | 114% |
| Cc1nc(Cl)c2c(n1)N(C)c1ccc(Cl)cc1C(C)C2 (stereo unspecified) |  |  |  |  |  |  |  |  |  |  |  |  |  |  |  |  |  | 81.5% |  |  |
| C=C(CC(=O)OC)C(C)=O | 117% | 119% | 110% | 103% | 116% | 109% | 107% | 95.4% | 110% | 118% | 118% | 99% | 100% |  | 107% | 109% | 101% | 95.1% | 118% | 95.2% |
| CC1(C)[C@@H](NOCCCN)CC[C@]2(C)[C@H]3C(=O)C=C4[C@@H]5C[C@](C)(C(=O)O)CC[C@]5(C)CC[C@@]4(C)[C@]3(C)CC[C@@H]12 | -15% [100 µM] (active) | -57.8% [100 µM] (active) | -56.5% [100 µM] (active) | -54.9% [100 µM] (active) | -71.6% [100 µM] (active) | -19.6% [100 µM] (active) | -51.4% [100 µM] (active) | -100% [100 µM] (active) | -82.6% [100 µM] (active) | -80.7% [100 µM] (active) | -63.8% [100 µM] (active) | -41.4% [100 µM] (active) | -82.8% [100 µM] (active) |  | -84.1% [100 µM] (active) | -100% [100 µM] (active) | -79.1% [100 µM] (active) | -88.7% [100 µM] (active) | 11.6% [100 µM] | -6.4% [100 µM] (active) |
| N#C/C(C(=O)c1ccccc1)=C1/C(=O)Nc2ccc(F)cc21 | 106% | 116% | 78.3% | 98.4% | 104% | 93.3% | 103% | 92.7% | 100% | 108% | 108% | 94.2% | 98% |  | 122% | 92.6% | 86.3% | 81.1% | 116% | 104% |
| O=C(Nc1ccc(F)cc1)c1ccccc1 | 96.6% | 114% | 106% | 101% | 102% | 108% | 101% | 90.8% | 105% | 101% | 106% | 101% | 102% |  | 95.7% | 101% | 91.6% | 92.4% | 100% | 97.8% |
| C=C(C)[C@@H]1CC[C@]2(C(=O)NCCNCCNCCN)CC[C@]3(C)[C@H](CC[C@@H]4[C@@]5(C)CCC(=O)C(C)(C)[C@@H]5CC[C@]43C)[C@@H]12 | -36.6% [100 µM] (active) | -77.4% [100 µM] (active) | -41.5% [100 µM] (active) | -78.5% [100 µM] (active) | -81.8% [100 µM] (active) | -24.6% [100 µM] (active) | -86.2% [100 µM] (active) | -77.9% [100 µM] (active) | -68.2% [100 µM] (active) | -73.9% [100 µM] (active) | 56.4% [100 µM] | 11.4% [100 µM] | -88.5% [100 µM] (active) |  | -77.7% [100 µM] (active) | -83.3% [100 µM] (active) | -8.79% [100 µM] (active) | 80.8% [100 µM] | -11.3% [100 µM] (active) | -16.3% [100 µM] (active) |
